Measurements reported in PubChem BioAssay.
Inconclusive results are not listed. Active and inactive are the calls of the source. Unless noted, cut-off not given; nearly all actives show AC50 up to about 26 µM. Where a SMILES comes first, the peptide text is derived from it. The star is where a group is joined. Cbz = O=C(OCc1ccccc1)*

Assays:
[1] = viability loss in pontine glioma line – cell-based, SU-DIPG-XVII, MIPE5.0, CellTiter-Glo, qHTS, dose response (AID 1347060); settings: CellTiter-Glo ATP luminescence;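 on AC50: cells exposed to compound for 48 hours before viability readout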
[2] = viability loss in pontine glioma line – cell-based, JHH-DIPG-1, MIPE4.0, CellTiter-Glo, qHTS, dose response (AID 1347062; cut-off not given, nearly all actives have AC50 up to about 27 µM;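 on AC50: cells exposed to compound for two days before readout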); settings: JHH-DIPG-1 viability, CellTiter-Glo ATP luminescence
[3] = viability loss in pontine glioma line – cell-based, SU-DIPG-IV, MIPE4.0, CellTiter-Glo, qHTS, dose response (AID 1347063; cut-off not given, nearly all actives have AC50 up to about 30 µM;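 further: compound exposure lasted 48 hours before the viability readout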); settings: CellTiter-Glo ATP luminescence
[4] = viability loss in pontine glioma line – cell-based, SU-DIPG-XIII, MIPE5.0, CellTiter-Glo, qHTS, dose response (AID 1347064; cut-off not given, nearly all actives have AC50 up to about 23 µM;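 on AC50: cells exposed to compound for 48 hours before the viability read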); settings: CellTiter-Glo ATP luminescence
[5] = viability loss in pontine glioma line – cell-based, SU-DIPG-XXV, MIPE5.0, CellTiter-Glo, qHTS, dose response (AID 1347065); settings: CellTiter-Glo ATP luminescence;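 further: cells exposed to compound for 48 hours before ATP readout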
[6] = growth inhibition of DIPG cells – cell-based, MIPE4.0 library, CellTiter-Glo luminescence, qHTS (AID 1347066; cut-off not given, nearly all actives have AC50 up to about 30 µM;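 further: cells exposed to compound for 48 hours before readout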); settings: SU-DIPG-VI viability, CellTiter-Glo ATP luminescence
[7] = JHH-DIPG-1 glioma cell viability, MIPE5.0 library, CellTiter-Glo luminescence, qHTS (AID 1347067); settings: JHH-DIPG-1 glioma viability, CellTiter-Glo ATP luminescence;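 further: cells exposed to compound for 48 hours before readout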
[8] = growth inhibition of DIPG cells – cell-based, MIPE5.0 library, qHTS (AID 1347068; cut-off not given, nearly all actives have IC50 up to about 30 µM;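 on IC50: cells exposed to compound for 48 hours before viability readout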); settings: SU-DIPG-XXV viability
[9] = viability loss with induced miR-34 in A549 – imaging, A549 dox-inducible miR-34, nuclei and caspase counts, primary screen (AID 1347080;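 active means compounds whose cell count with miR-34 switched on is under 0.7 times the count with it off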); settings: A549 miR-34 inducible, Hoechst nuclei count, 48 h
[10] = compounds altering HSF1 focus formation in cells – imaging, Selleck Cancer Library (AID 1347162; in the data active means plate-normalised HSF1 focus index below about 0.46); settings: human cells, HSF1 nuclear foci imaging, at 10 µM; SSMD: measured here: HSF1 foci SSMD mean; cell count: measured here: cell number; plate-normalised HSF1 focus index: stronger effect = lower value
[11] = MELAS cybrid and Rieske KO viability enhancers – cell-based, MELAS cybrids, Rieske KO mouse fibroblasts, CellTiter-Glo, primary screen (AID 1508586;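 active means mean z-score across replicates of 1.96 or higher in either the MELAS or the Rieske mutant cell line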;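 further: z relative to plate mean and SD of compound and empty wells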); settings: low glucose
[12] = drug combination growth inhibition, ovarian cancer – cell-based, oncology-focused library, rucaparib conditional, profiling panel (AID 1508598;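 active means normalized viability below 100% at a tested concentration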); settings: patient-derived ovarian cancer cells, CellTiter-Glo viability, 144 h, stronger effect = lower value
[13] = viability loss in pontine glioma line – cell-based, SU-DIPG-XIII, MIPE4.0, CellTiter-Glo, qHTS, dose response (AID 1347061; cut-off not given, nearly all actives have AC50 up to about 37 µM;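 further: cells exposed to compound for 48 hours before readout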); settings: CellTiter-Glo ATP luminescence
[14] = stronger effect = lower value, cell number ratio, induced over uninduced
[15] = measured here: relative caspase fold change +Dox/-Dox
[16] = measured here: total cells with miR-34 induction, stronger effect = lower value
[17] = measured here: total cells without miR-34 induction
[18] = MELAS cybrid survival, CellTiter-Glo 48 h, stronger effect = higher value
[19] = Rieske KO mouse fibroblast survival, CellTiter-Glo 72 h

CC1(COc2ccc3c(c2)ncn3-c2ccc3cccc(N4CCC(N)CC4)c3n2)COC1
-3.35: z-score [11, 19]
-2.3: SSMD [10]
inactive: fold change [9, 14] 0.944 | plate-normalised HSF1 focus index [10] 0.92 | z-score [11, 18] 0.899 | viability ([12]; at 0.000305 µM, OCI-C5x cells, with rucaparib 10 µM, 100% = cells with rucaparib alone) 110% | viability ([12]; at 0.000305 µM, OCI-C5x cells, without rucaparib) 122% | viability ([12]; at 0.000305 µM, OCI-P5x cells, with rucaparib 20 µM, 100% = cells with rucaparib alone) 122% | viability ([12]; at 0.000305 µM, OCI-P5x cells, without rucaparib) 113% | viability ([12]; at 0.00122 µM, OCI-C5x cells, with rucaparib 10 µM, 100% = cells with rucaparib alone) 115% | viability ([12]; at 0.00122 µM, OCI-C5x cells, without rucaparib) 125% | viability ([12]; at 0.00122 µM, OCI-P5x cells, with rucaparib 20 µM, 100% = cells with rucaparib alone) 119% | viability ([12]; at 0.00122 µM, OCI-P5x cells, without rucaparib) 120% | viability ([12]; at 0.00488 µM, OCI-C5x cells, with rucaparib 10 µM, 100% = cells with rucaparib alone) 111% | viability ([12]; at 0.00488 µM, OCI-C5x cells, without rucaparib) 121% | viability ([12]; at 0.00488 µM, OCI-P5x cells, with rucaparib 20 µM, 100% = cells with rucaparib alone) 120% | viability ([12]; at 0.00488 µM, OCI-P5x cells, without rucaparib) 117% | viability ([12]; at 0.0195 µM, OCI-C5x cells, with rucaparib 10 µM, 100% = cells with rucaparib alone) 115% | viability ([12]; at 0.0195 µM, OCI-C5x cells, without rucaparib) 127% | viability ([12]; at 0.0195 µM, OCI-P5x cells, with rucaparib 20 µM, 100% = cells with rucaparib alone) 119% | viability ([12]; at 0.0195 µM, OCI-P5x cells, without rucaparib) 127% | viability ([12]; at 0.0781 µM, OCI-C5x cells, with rucaparib 10 µM, 100% = cells with rucaparib alone) 119% | viability ([12]; at 0.0781 µM, OCI-C5x cells, without rucaparib) 130% | viability ([12]; at 0.0781 µM, OCI-P5x cells, with rucaparib 20 µM, 100% = cells with rucaparib alone) 131% | viability ([12]; at 0.0781 µM, OCI-P5x cells, without rucaparib) 120% | viability ([12]; at 0.313 µM, OCI-C5x cells, with rucaparib 10 µM, 100% = cells with rucaparib alone) 116% | viability ([12]; at 0.313 µM, OCI-C5x cells, without rucaparib) 137% | viability ([12]; at 0.313 µM, OCI-P5x cells, with rucaparib 20 µM, 100% = cells with rucaparib alone) 129% | viability ([12]; at 0.313 µM, OCI-P5x cells, without rucaparib) 123% | viability ([12]; at 1.25 µM, OCI-C5x cells, with rucaparib 10 µM, 100% = cells with rucaparib alone) 102% | viability ([12]; at 1.25 µM, OCI-C5x cells, without rucaparib) 131% | viability ([12]; at 1.25 µM, OCI-P5x cells, with rucaparib 20 µM, 100% = cells with rucaparib alone) 142% | viability ([12]; at 1.25 µM, OCI-P5x cells, without rucaparib) 119%
1.21: fold change [9, 15]
1400: cell count [9, 17]
active: AC50 [1] 9.34 µM | AC50 [2] 0.332 µM | AC50 [3] 1.18 µM | AC50 [4] 10.5 µM | AC50 [5] 8.33 µM | AC50 [6] 23.5 µM | AC50 [7] 13.2 µM | IC50 [8] 26.3 µM | viability ([12]; at 5 µM, OCI-C5x cells, with rucaparib 10 µM, 100% = cells with rucaparib alone) 77.3% | viability ([12]; at 5 µM, OCI-C5x cells, without rucaparib) 77.6% | viability ([12]; at 5 µM, OCI-P5x cells, with rucaparib 20 µM, 100% = cells with rucaparib alone) 4.5% | viability ([12]; at 5 µM, OCI-P5x cells, without rucaparib) 81.8%
1330: cell count [9, 16]
7140: cell count [10]

Cc1cnc(Nc2cccc(CN3CCOCC3)c2)nc1Nc1cccc(S(=O)(=O)NC(C)(C)C)c1
active: AC50 [1] 0.332 µM | AC50 [2] 7.43 µM | AC50 [3] 5.26 µM | AC50 [4] 2.95 µM | AC50 [5] 1.18 µM | AC50 [6] 14.8 µM | AC50 [7] 2.35 µM

NS(=O)(=O)c1cccc2c1C(=O)c1cccc(O)c1C2=O
active: AC50 [1] 2.35 µM | AC50 [2] 1.18 µM | AC50 [3] 0.332 µM | AC50 [4] 1.18 µM | AC50 [5] 1.86 µM | AC50 [6] 0.526 µM | AC50 [7] 2.09 µM | IC50 [8] 9.34 µM

CCc1cnn2c(NCc3ccc[n+]([O-])c3)cc(N3CCCC[C@H]3CCO)nc12
inactive: outcome [6]
active: AC50 [1] 0.0372 µM | AC50 [2] 0.0235 µM | AC50 [3] 0.0187 µM | AC50 [4] 0.0372 µM | AC50 [5] 0.0295 µM | AC50 [7] 0.0417 µM

CC1=C(C(=O)Nc2cc3cn[nH]c3cc2F)C(c2ccc(Cl)cc2F)N=C(c2ccnc(Cl)c2)N1 (configuration not stated)
active: AC50 [1] 13.2 µM | AC50 [5] 5.9 µM | AC50 [7] 16.6 µM
inactive: outcome [13]

NC1=N[C@H]2[C@H](CS[C@H]2CCCCC(=O)O)N1
inactive: outcome [1] | outcome [2] | outcome [3] | outcome [4] | outcome [5] | outcome [6] | outcome [7]

CNC(=O)c1ccc(N2C(=S)N(c3cnc(C#N)c(C(F)(F)F)c3)C(=O)C23CCC3)cc1F
0.855: z-score [11, 19]
9240: cell count [9, 16]
10200: cell count [9, 17]
inactive: outcome [1] | outcome [4] | outcome [5] | outcome [7] | outcome [8] | fold change [9, 14] 0.909 | z-score [11, 18] -0.228
0.701: fold change [9, 15]
active: AC50 [2] 0.935 µM | AC50 [3] 1.32 µM | AC50 [6] 18.7 µM

Cc1ccc(Nc2cc(-c3cccc(N4C(=O)c5ccccc5C4=O)c3)ncn2)cc1NS(C)(=O)=O
active: AC50 [1] 20.9 µM | AC50 [3] 18.7 µM
inactive: outcome [2]

O=C1CCCC(=O)C1C(=O)c1ccc(C(F)(F)F)cc1[N+](=O)[O-]
inactive: outcome [1] | outcome [2] | outcome [3] | outcome [4] | outcome [5] | outcome [6] | outcome [7] | outcome [8]

CC(C)C[C@@H](C=O)NC(=O)[C@H](CC(C)C)NC(=O)[C@H](CC(C)C)NC(=O)OCc1ccccc1 (Cbz-Leu-Leu-Leu-aldehyde)
595: cell count [9, 17]
6800: cell count [10]
active: AC50 [1] 0.468 µM | AC50 [2] 0.166 µM | AC50 [3] 0.148 µM | AC50 [4] 0.059 µM | AC50 [5] 0.148 µM | AC50 [6] 0.296 µM | AC50 [7] 0.468 µM | IC50 [8] 0.263 µM
inactive: fold change [9, 14] 1.07 | plate-normalised HSF1 focus index [10] 1.43
1.23: fold change [9, 15]
638: cell count [9, 16]
7.09: SSMD [10]

C[C@H](NC(=O)/C(C#N)=C/c1cccc(Br)n1)c1ccccc1
active: AC50 [1] 7.42 µM | AC50 [2] 9.35 µM | AC50 [3] 7.43 µM | AC50 [4] 7.42 µM | AC50 [5] 3.72 µM | AC50 [6] 14.8 µM | AC50 [7] 9.34 µM

CCN(CC)CCNC(=O)c1ccc2nc(-c3ccccc3)c(-c3ccc(CN4CCC(n5c(=O)[nH]c6ccccc65)CC4)cc3)nc2c1
active: AC50 [1] 11.8 µM | AC50 [2] 8.33 µM | AC50 [3] 4.69 µM | AC50 [4] 14.8 µM | AC50 [5] 10.5 µM | AC50 [6] 3.32 µM | AC50 [7] 10.5 µM | IC50 [8] 7.42 µM
